Consider eight molecules from ChEMBL document CHEMBL3988442, “University of Dundee, Small-Polar-MMV Screening Library” (2021).

Holding throughout (set-up): scale not given: direction of the effect not stated beside the values
Assay [1] deals with Protein translocase subunit SecA (Escherichia coli (strain K12)) (UniProt P10408). In words: Assay to Identify E. coli SecA ATPase Inhibitors. Type of assay: functional. Particulars: 30 µM.
Assay [2] concerns the target T1, Ubiquitin-activating enzyme e1, putative (Leishmania donovani (strain BPK282A1)) (UniProt E9BSI1).
T1 sequence (whole entry): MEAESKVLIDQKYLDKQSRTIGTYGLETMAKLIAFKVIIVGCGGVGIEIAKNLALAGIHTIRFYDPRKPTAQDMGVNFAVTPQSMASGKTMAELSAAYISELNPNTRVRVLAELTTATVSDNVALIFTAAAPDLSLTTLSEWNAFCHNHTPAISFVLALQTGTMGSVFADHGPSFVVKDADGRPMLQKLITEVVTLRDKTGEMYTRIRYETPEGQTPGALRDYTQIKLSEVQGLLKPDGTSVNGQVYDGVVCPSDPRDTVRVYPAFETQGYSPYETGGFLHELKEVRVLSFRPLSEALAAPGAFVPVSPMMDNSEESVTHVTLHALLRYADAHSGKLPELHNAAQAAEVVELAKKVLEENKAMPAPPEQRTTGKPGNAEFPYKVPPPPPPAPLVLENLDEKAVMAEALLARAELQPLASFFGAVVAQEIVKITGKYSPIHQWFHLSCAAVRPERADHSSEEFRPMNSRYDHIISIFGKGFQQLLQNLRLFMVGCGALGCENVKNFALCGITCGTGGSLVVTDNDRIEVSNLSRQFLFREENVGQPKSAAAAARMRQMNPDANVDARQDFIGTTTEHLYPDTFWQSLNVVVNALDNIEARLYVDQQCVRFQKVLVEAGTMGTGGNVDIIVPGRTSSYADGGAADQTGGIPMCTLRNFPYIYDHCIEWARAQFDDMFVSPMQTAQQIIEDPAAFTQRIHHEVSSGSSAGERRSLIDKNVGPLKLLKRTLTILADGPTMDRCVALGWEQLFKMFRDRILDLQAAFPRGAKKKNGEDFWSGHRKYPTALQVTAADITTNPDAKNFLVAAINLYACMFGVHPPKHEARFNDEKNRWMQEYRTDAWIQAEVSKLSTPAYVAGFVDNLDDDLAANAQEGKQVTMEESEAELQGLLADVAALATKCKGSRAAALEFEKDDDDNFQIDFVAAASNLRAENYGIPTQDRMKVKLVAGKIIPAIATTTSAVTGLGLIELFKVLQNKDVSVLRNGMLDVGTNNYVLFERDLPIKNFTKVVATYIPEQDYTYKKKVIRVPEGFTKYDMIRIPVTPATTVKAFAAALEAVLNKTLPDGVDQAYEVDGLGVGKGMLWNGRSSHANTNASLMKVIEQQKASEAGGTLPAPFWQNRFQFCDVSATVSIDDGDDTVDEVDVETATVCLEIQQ
In words: Leishmania donovani Ubiquitin Activating Enzyme (LdE1). Type of assay: functional. Particulars: 30 µM.

The target of assay [3] is AMP-activated protein kinase, AMPK (Homo sapiens) (UniProt P54646+O43741+P54619+Q9UGJ0+Q9Y478+Q13131+Q9UGI9). In words: AMP-dependent Kinase enzyme assay. An in vitro enzyme assay that detects ADP turnover that is directly proportional to AMPK activity. This uses naive AMPK that is activated during the assay with MK-8722. Type of assay: functional. Particulars: 30 µM.
Assay [4] addresses Sialic acid-binding Ig-like lectin 9 (Homo sapiens) (UniProt Q9Y336). Briefly: Hs-Siglec9 ALPHAscreen SOP 20170721. Particulars: 10 µM. In general terms: Bead proximity is the source of the signal in Alpha formats.
The next assay deals with Trypanosoma cruzi. In words: Trypanosoma cruzi phosphomannomutase and mannose-1-phosphate guanylyltransferase assay. Format: functional. Particulars: 10 µM.
Assay [5] deals with T2, Arginase-2, mitochondrial (Homo sapiens) (UniProt P78540).
T2 sequence (whole entry): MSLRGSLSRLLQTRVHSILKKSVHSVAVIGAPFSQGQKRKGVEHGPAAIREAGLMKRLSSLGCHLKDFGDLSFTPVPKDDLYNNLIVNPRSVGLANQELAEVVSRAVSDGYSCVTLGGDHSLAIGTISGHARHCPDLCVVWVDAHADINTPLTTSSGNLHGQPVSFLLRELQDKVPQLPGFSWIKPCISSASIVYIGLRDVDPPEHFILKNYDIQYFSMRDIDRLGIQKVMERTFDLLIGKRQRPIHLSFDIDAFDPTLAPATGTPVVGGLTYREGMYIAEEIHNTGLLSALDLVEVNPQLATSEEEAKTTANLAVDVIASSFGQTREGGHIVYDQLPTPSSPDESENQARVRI
In words: in vitro enzyme assay to detect the production of urea directly proportional to the activity of Arginase II. Further: in the data most compounds retested in dose-response had high values. Format: functional. The following applies: 33.3 µM.

The target of assay [6] is T3, Proteasome subunit beta (Trypanosoma cruzi) (UniProt O96673).
T3 sequence (whole entry): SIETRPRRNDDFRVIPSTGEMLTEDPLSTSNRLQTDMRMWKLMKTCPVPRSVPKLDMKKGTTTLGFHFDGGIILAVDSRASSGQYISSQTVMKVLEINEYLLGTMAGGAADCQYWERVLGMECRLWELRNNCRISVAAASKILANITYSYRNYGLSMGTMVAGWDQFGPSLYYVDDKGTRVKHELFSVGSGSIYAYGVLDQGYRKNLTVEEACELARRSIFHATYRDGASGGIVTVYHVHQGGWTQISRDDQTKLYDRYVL
In words: Trypanosoma cruzi proteasome chymotrypsin-like activity (TcProtChymo) assay. Further: in the data most compounds retested in dose-response had high values. Format: functional. The following applies: 9.37 µM.

A further assay is filed under the species Homo sapiens. Briefly: To identify inhibition of the IFN signalling (Jak-Stat) pathway via expression of an eGFP reporter gene under the control of an IFN-stimulated response element (ISRE) containing MxA promoter. Type of assay: functional. Particulars: 30 µM. On the technique in general: Reporter assays use an easily measured gene product as a stand-in for the process of interest.

Assay [7] concerns the target T4, Tyrosyl-tRNA synthetase, putative (Trypanosoma cruzi (strain CL Brener)) (UniProt Q4DSP6).
T4 sequence (whole entry): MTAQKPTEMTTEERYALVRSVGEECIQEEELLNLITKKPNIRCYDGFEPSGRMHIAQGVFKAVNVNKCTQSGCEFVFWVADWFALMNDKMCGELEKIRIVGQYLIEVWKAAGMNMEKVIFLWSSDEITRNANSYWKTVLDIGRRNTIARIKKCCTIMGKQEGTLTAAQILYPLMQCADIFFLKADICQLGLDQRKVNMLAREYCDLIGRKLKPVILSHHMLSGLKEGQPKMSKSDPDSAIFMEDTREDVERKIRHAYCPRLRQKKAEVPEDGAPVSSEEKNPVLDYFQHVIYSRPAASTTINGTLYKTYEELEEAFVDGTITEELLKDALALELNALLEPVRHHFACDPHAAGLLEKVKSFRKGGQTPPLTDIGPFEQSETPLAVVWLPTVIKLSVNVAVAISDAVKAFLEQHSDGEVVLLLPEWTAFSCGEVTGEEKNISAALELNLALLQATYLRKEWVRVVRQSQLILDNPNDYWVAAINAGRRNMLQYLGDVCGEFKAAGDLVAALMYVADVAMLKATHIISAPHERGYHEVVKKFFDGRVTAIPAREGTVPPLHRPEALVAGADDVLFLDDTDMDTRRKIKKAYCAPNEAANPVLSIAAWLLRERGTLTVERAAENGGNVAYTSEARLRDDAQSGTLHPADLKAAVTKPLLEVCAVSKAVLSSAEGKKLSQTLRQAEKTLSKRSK
In words: Trypanosoma cruzi tyrosyl tRNA synthetase (TcYRS) _High Tyrosine SOP. Further: in the data most compounds retested in dose-response had high values. Format: functional. Particulars: 30 µM.

Assay [8] deals with T4, Tyrosyl-tRNA synthetase, putative (Trypanosoma cruzi (strain CL Brener)). In words: Trypanosoma cruzi tyrosyl tRNA synthetase (TcYRS) SOP. Format: functional. Particulars: 30 µM.
For assay [9], the target named is Chromo domain-containing protein 1 (Saccharomyces cerevisiae (strain ATCC 204508 / S288c) (Baker's yeast)) (UniProt P32657). In words: ScCHD-1 Enzyme Inhibition Assay. Further: in the data most compounds retested in dose-response had high values. Format: functional. Particulars: 30 µM.

For some of these results: Measured potencies and affinities stand elsewhere.

Chain of Sialic acid-binding Ig-like lectin 9 (Homo sapiens) (Q9Y336 whole entry): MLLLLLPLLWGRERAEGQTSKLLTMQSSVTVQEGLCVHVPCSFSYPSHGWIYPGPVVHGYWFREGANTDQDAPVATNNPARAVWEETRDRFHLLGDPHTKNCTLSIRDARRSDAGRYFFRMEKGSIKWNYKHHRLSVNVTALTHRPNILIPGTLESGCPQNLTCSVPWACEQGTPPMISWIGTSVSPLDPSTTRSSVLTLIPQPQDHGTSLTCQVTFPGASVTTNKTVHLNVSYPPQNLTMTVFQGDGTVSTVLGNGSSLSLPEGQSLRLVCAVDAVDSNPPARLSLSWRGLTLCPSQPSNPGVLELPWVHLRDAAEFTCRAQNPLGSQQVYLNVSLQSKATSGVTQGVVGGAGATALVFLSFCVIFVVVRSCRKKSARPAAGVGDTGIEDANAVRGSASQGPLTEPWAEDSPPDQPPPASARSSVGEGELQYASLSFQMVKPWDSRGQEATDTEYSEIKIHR
Chain of Chromo domain-containing protein 1 (Saccharomyces cerevisiae (strain ATCC 204508 / S288c) (Baker's yeast)) (P32657 whole entry, the tested form may be a part): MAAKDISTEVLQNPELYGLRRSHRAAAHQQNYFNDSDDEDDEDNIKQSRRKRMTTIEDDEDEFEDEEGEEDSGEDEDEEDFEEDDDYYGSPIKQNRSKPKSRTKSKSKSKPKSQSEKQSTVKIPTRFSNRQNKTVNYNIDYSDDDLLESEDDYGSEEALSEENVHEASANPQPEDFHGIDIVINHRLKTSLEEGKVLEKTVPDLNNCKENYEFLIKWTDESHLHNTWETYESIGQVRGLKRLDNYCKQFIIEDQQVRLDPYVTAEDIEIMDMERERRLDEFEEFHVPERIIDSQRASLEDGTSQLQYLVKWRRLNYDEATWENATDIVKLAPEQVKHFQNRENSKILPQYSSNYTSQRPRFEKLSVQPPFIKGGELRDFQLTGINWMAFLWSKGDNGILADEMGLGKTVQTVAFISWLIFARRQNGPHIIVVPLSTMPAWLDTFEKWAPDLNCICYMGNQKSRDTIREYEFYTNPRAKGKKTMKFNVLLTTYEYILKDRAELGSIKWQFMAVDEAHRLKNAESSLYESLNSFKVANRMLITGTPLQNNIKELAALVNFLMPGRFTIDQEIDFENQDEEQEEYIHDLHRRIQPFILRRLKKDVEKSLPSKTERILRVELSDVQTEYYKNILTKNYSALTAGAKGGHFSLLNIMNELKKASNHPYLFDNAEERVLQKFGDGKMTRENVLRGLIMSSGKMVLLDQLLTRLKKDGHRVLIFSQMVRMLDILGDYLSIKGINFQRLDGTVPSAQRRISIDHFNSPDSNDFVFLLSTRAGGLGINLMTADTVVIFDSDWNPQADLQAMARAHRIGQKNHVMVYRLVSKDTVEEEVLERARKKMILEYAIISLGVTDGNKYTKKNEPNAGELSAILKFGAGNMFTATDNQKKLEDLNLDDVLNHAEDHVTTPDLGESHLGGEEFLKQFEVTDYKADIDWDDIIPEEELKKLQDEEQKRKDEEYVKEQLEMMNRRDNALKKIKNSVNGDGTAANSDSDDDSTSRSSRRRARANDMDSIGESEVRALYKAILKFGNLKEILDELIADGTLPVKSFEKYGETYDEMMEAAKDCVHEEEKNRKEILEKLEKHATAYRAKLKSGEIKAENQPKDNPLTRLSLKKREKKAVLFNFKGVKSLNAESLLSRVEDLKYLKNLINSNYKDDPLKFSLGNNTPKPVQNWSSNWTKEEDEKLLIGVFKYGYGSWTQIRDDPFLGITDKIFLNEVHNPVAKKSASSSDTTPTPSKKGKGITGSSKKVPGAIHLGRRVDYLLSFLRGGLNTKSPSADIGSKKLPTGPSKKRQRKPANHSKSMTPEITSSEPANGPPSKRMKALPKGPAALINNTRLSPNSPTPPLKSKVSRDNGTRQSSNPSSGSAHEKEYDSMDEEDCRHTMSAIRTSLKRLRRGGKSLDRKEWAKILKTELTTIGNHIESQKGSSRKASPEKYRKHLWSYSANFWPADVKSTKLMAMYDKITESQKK
Chain of Protein translocase subunit SecA (Escherichia coli (strain K12)) (P10408 whole entry): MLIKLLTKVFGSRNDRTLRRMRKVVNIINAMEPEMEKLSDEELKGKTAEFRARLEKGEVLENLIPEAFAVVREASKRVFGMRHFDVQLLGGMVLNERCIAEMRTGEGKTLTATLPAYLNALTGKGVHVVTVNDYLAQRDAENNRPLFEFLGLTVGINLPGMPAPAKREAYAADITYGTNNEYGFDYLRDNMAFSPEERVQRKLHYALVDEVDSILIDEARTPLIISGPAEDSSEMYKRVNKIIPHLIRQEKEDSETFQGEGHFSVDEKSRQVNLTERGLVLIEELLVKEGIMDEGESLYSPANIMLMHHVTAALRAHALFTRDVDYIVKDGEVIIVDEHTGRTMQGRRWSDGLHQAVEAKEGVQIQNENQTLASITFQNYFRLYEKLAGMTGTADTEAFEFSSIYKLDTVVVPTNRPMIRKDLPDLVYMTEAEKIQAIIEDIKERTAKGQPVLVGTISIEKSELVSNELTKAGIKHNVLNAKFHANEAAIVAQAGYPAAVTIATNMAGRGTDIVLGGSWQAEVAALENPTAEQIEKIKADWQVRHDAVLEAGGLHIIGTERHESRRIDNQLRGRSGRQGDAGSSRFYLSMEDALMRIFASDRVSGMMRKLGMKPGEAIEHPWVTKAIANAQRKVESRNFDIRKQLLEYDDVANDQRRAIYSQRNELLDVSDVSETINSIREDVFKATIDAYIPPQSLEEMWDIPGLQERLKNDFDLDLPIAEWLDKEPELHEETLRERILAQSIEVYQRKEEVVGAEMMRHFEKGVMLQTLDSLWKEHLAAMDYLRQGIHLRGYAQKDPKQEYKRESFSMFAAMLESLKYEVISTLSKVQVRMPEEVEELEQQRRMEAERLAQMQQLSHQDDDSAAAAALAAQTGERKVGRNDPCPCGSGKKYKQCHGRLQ

With `C[S+]([O-])c1nncn1CC(=O)c1ccc(Cl)c(Cl)c1` (stereo not drawn), the Percent Effect in assay [1] was -5.28%; in assay [2], 8.11%; in [3], -4.71%; in assay [4], 15.3%; with Trypanosoma cruzi, 5.57%; in [5], 2.73%. Moreover, the Percent Effect in assay [6] is 4.38%; in the assay listed under Homo sapiens it was -5.62%; in assay [7] it was -4.3%; in assay [8], 1.24%; in [9] it was -5.11%.
Take `CC(=O)N1CCCN(C(=O)NCc2ccccn2)CC1`: the Percent Effect in assay [1] is -4.25%; in assay [2], 0%; in [3] it was 2.97%; in assay [4], 0.332%; with Trypanosoma cruzi, -5.88%; in assay [5], 3.6%. Moreover, the Percent Effect is 3.81% in [6]; 2.28% in the assay filed under Homo sapiens; 1.48% in [7]; -6.17% in assay [8]; 9.43% in assay [9].
For `CS(=O)(=O)c1ccc(NC(=O)N2CCc3sccc3C2)cn1`, the Percent Effect in assay [1] is -2.17%; in assay [2] it was 10.8%; in [3] it was 4.69%; in [4], -4.04%; in the assay on Trypanosoma cruzi, -3.71%; in assay [5], 1.67%. Further, the Percent Effect was 18.3% in [6]; 63.4% in the assay listed under Homo sapiens; 5.94% in assay [7]; 11% in [8]; 13.6% in [9].
Take `Cc1nc(C)n(C2CCCN(C(=O)Cc3cccnc3)C2)n1` (stereo not drawn): the Percent Effect in assay [1] is -6.21%; in [2], 5.41%; in assay [3] it was 2.37%; in assay [4], -1.07%; in the assay with Trypanosoma cruzi it was 0.586%; in assay [5] it was 2.5%. Besides, the Percent Effect in assay [6] is 6.17%; in the assay filed under Homo sapiens, -10.7%; in [7] it was 5.94%; in assay [8], 11%; in [9], -2.33%.
Regarding `Cc1cc(C)c(CNC(=O)NCC(O)COc2ccccc2)c(=O)[nH]1` (stereo not drawn), the Percent Effect was -9.63% in assay [1]; 7.89% in assay [2]; 4.9% in [3]; 1.32% in [4]; -0.84% in the assay with Trypanosoma cruzi; -0.719% in [5]. The Percent Effect in assay [6] was -1.1%; in the assay listed under Homo sapiens, 12%; in [7] it was 1.48%; in assay [8] it was -1.24%; in assay [9], -2.07%.
For the molecule `NC(=O)C1CCCN(Cc2c(-c3ccco3)[nH]c3ncccc23)C1` (stereo not drawn), the Percent Effect in assay [1] is -1.81%; in [2], 12.2%; in [3], -2.48%; in assay [4] it was 1.48%; with Trypanosoma cruzi it was -3.16%; in [5], 1.16%. In addition, the Percent Effect in assay [6] was 9.83%; in the assay listed under Homo sapiens, 23.8%; in assay [7], 7.53%; in assay [8] it was 14.3%; in assay [9], -8.85%.
For `CCc1nc(CN(C(C)=O)C2CCN(Cc3cnc(C)cn3)C2)no1` (stereo not drawn), the Percent Effect in [1] is -1.41%; in [2], 22.8%; in assay [3] it was -8.69%; in assay [4], -10.4%; in the assay with Trypanosoma cruzi, -3.31%; in assay [5], 4.18%. Further, the Percent Effect in [6] was 5.16%; in the assay listed under Homo sapiens it was 27.4%; in [7], 4.43%; in [8] it was 13.9%; in [9], -6.99%.
Take `CCCNC(=O)c1ccc(NC(=O)c2cccc(OCC)c2)cc1`: the Percent Effect was 1.49% in [1]; -5.41% in assay [2]; 0.466% in [3]; -0.164% in assay [4]; -1.16% in the assay on Trypanosoma cruzi; 0.952% in [5]. Moreover, the Percent Effect worked out at 7.07% in assay [6]; 3.02% in the assay listed under Homo sapiens; 0.529% in [7]; 2.44% in assay [8]; 2.44% in assay [9].
